Compounds without any hit were thinned out: in the full panel of roughly 83,000, 20% have a hit.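 Single-concentration screen, 48 h exposure, 96-well plates. Endpoint: percent growth. Below 10 = active.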 Unmarked numbers belong to inactive results. Calls of active or inactive are those of the source.

Some test systems named below: DU-145 prostate; K-562 leukemia; MALME-3M melanoma; MDA-MB-231 breast; RXF 393 renal; SF-268 CNS; SF-295 CNS; SF-539 CNS; UACC-257 melanoma; M14 melanoma; HCT-15 colon; HT29 colon; SNB-75 CNS; SNB-19 CNS; U251 CNS; PC-3 prostate; SK-MEL-5 melanoma; UACC-62 melanoma; LOX IMVI melanoma; SK-MEL-28 melanoma.
Holding throughout (assay): NCI-60 one-dose screen, 48 h (100 = growth as untreated, 0 = no growth, -100 = all killed)
Common to all, as to details: 10 µM unless noted

Turning to `COc1cc(Cn2cc3c(c2)-c2onc(CO)c2CC3)cc(OC)c1OC`, the growth in the assay on DU-145 prostate was 103%; with K-562 leukemia, 78.5%; in the assay on MALME-3M melanoma, 79.7%; in the assay on MDA-MB-231 breast, 103%; in the assay on RXF 393 renal, 95.8%; with SF-268 CNS it was 96%. For the same molecule, the growth in the assay with SF-295 CNS was 92.1%; in the assay with SF-539 CNS it was 96.8%; with UACC-257 melanoma, 93.2%; with M14 melanoma, 85.8%; in the assay with HCT-15 colon, 89%; in the assay with HT29 colon, 104%. Further, the growth in the assay with SNB-75 CNS was 82%; in the assay with SNB-19 CNS it was 94.5%; with U251 CNS, 97.6%; in the assay with PC-3 prostate, 88.7%; with SK-MEL-5 melanoma, 83.3%; in the assay with UACC-62 melanoma, 80.3%. The growth in the assay on LOX IMVI melanoma was 94.7%; in the assay on SK-MEL-28 melanoma, 93.7%.

On to `O=C(Nc1cccc(-n2ccc3c(NC(=O)c4ccccc4)nccc32)c1)Nc1ccc(Cl)c(C(F)(F)F)c1`, for which the growth is -19.3% (active) in the assay with DU-145 prostate; 3.03% (active) in the assay on K-562 leukemia; 33.6% with MALME-3M melanoma; 13.7% in the assay with MDA-MB-231 breast; -41.7% (active) with RXF 393 renal; 8.59% (active) with SF-268 CNS. The growth with SF-295 CNS is -6.24% (active); in the assay with SF-539 CNS, 8.31% (active); in the assay on UACC-257 melanoma, 46.2%; with M14 melanoma, 2.96% (active); in the assay on HCT-15 colon, 10.6%; in the assay with HT29 colon it was -38.9% (active). In addition, the growth is 54.7% in the assay on SNB-75 CNS; 24.8% with SNB-19 CNS; 9.27% (active) in the assay on U251 CNS; 20.4% in the assay on PC-3 prostate; -35.5% (active) with SK-MEL-5 melanoma; 20.9% in the assay with UACC-62 melanoma. Moreover, the values for the growth in the assay with LOX IMVI melanoma and in the assay on SK-MEL-28 melanoma were 11.8% and 44.5%, respectively.

Consider `Cc1cc(Nc2ccc(Cl)c(Cl)c2)nc(N)n1`, for which the growth in the assay with DU-145 prostate is 94.3%; in the assay on K-562 leukemia it was 87.4%; in the assay with MALME-3M melanoma, 121%; in the assay with MDA-MB-231 breast it was 101%; in the assay on RXF 393 renal, 72.9%; with SF-268 CNS, 95.2%. Further, the growth with SF-295 CNS is 96.8%; in the assay on SF-539 CNS, 99.9%; in the assay on UACC-257 melanoma, 77.1%; with M14 melanoma, 91.6%; in the assay with HCT-15 colon, 97.3%; in the assay with HT29 colon it was 86.9%. The growth in the assay on SNB-75 CNS is 72.3%; in the assay with SNB-19 CNS, 107%; in the assay with U251 CNS it was 95.3%; with PC-3 prostate, 89.6%; with SK-MEL-5 melanoma, 83.9%; in the assay with UACC-62 melanoma it was 89.1%. Besides, the growth is 100% in the assay on LOX IMVI melanoma and 101% with SK-MEL-28 melanoma.

Take `S=c1n(CNc2ccc(Cl)nn2)nc(-c2cc(Cl)cc(Cl)c2Cl)n1/N=C/c1ccc(Cl)cc1`: the growth in the assay on DU-145 prostate was 109%; with K-562 leukemia, 71.7%; in the assay with MALME-3M melanoma, 89.3%; in the assay on MDA-MB-231 breast, 92.9%; with RXF 393 renal it was 149%; in the assay on SF-268 CNS it was 107%. Besides, the growth with SF-295 CNS was 70%; in the assay with SF-539 CNS, 101%; in the assay with UACC-257 melanoma, 106%; in the assay on M14 melanoma, 55.8%; with HCT-15 colon, 117%; with HT29 colon, 118%. The growth with SNB-75 CNS was 98.5%; with SNB-19 CNS it was 102%; in the assay on U251 CNS, 86.9%; with PC-3 prostate, 82.6%; in the assay on SK-MEL-5 melanoma it was 90.9%; with UACC-62 melanoma it was 90.4%. Also, the growth is 94.5% in the assay on LOX IMVI melanoma and 105% in the assay with SK-MEL-28 melanoma.

With `COc1cc(C(=O)C[n+]2ccccc2)ccc1OC(C)=O`, the growth was 106% in the assay on DU-145 prostate; 101% in the assay on K-562 leukemia; 105% in the assay with MALME-3M melanoma; 102% with MDA-MB-231 breast; 92% with RXF 393 renal; 98.4% in the assay on SF-268 CNS. In addition, the growth with SF-295 CNS is 97.4%; in the assay with SF-539 CNS it was 94.3%; in the assay on UACC-257 melanoma, 95.4%; in the assay on M14 melanoma it was 94.9%; with HCT-15 colon it was 103%; with HT29 colon it was 108%. In addition, the growth is 87.6% in the assay with SNB-75 CNS; 98.6% with SNB-19 CNS; 98.9% in the assay with U251 CNS; 89.9% in the assay with PC-3 prostate; 98% with SK-MEL-5 melanoma; 97.1% in the assay on UACC-62 melanoma. Besides, the growth in the assay on LOX IMVI melanoma was 101%; with SK-MEL-28 melanoma, 107%.

In the case of `C[C@@H]1CC2C3C[C@H](F)C4=CC(=O)C=C[C@]4(C)[C@@]3(F)[C@@H](O)C[C@]2(C)[C@@]1(O)C(=O)CO` (stereo not given in full), the growth is 80.8% with DU-145 prostate; 107% in the assay on K-562 leukemia; 84.7% in the assay on MALME-3M melanoma; 95.1% with MDA-MB-231 breast; 120% in the assay on RXF 393 renal; 88.8% in the assay on SF-268 CNS. In addition, the growth in the assay with SF-295 CNS was 116%; with SF-539 CNS it was 83.2%; in the assay with UACC-257 melanoma, 88.4%; with M14 melanoma, 93.5%; in the assay with HCT-15 colon, 101%; in the assay with HT29 colon, 102%. Besides, the growth with SNB-75 CNS is 132%; in the assay on SNB-19 CNS, 91.8%; in the assay with U251 CNS, 105%; in the assay on PC-3 prostate, 86.1%; in the assay on SK-MEL-5 melanoma it was 90.4%; with UACC-62 melanoma, 97.3%. The growth in the assay on LOX IMVI melanoma was 92.1%; with SK-MEL-28 melanoma, 108%.

Turning to `Nc1ncnc2c1c(-c1ccc(Oc3ccccc3)cc1)nn2C[C@H]1SSC[C@H]1O`, the growth is -22.6% (active) in the assay on DU-145 prostate; -16.9% (active) in the assay on K-562 leukemia; 13.9% in the assay with MALME-3M melanoma; 9.82% (active) with MDA-MB-231 breast; -4.66% (active) in the assay on RXF 393 renal; 20.1% with SF-268 CNS. Further, the growth with SF-295 CNS is 20.7%; with SF-539 CNS, 10%; in the assay on UACC-257 melanoma it was 1.69% (active); in the assay with M14 melanoma, -66.7% (active); in the assay with HCT-15 colon it was 26.6%; in the assay with HT29 colon, -59.1% (active). Besides, the growth in the assay on SNB-75 CNS was 3.26% (active); with SNB-19 CNS it was 45.9%; in the assay with U251 CNS it was 21.1%; with PC-3 prostate, 50.7%; with SK-MEL-5 melanoma it was -92.5% (active); in the assay with UACC-62 melanoma it was -48.8% (active). The growth is -57.7% (active) in the assay with LOX IMVI melanoma and -16.3% (active) in the assay with SK-MEL-28 melanoma.

The values are drawn from PubChem BioAssay (NCI).
